Compounds with a hit are over-represented: about 19% of the library has one in this group of screens.
DT40 TDP1 CPT: qHTS for Inhibitors of human tyrosyl-DNA phosphodiesterase 1 (TDP1): qHTS in cells in presence of CPT | chicken DT40 Tdp1-/-;hTDP1 cells + 20 nM CPT, ATP luminescence, 48 h | Potency, µM (highest dose often 46.2 µM), inactives show at the top dose activity change, negative = growth inhibition, hits mostly inhibitors | 420,000 compounds, 12% hits | AID 686979, 2013; note: nearly all actives have a fitted effect of over 55% in size
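Chicken DT40 Tdp1-/- cells complemented with human TDP1, 400 cells/well, exposed to compounds plus 20 nM camptothecin for at least 48 h at 37 C; viability read as ATP content by CellTiter-Glo luminescence.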
KB-3-1 tox: qHTS assay for MDR1-selective chemotherapeutics: Primary screen using the parental adenocarcinoma cell KB-3-1; Potency, µM (series often up to 46.1 µM), actives largely listed as cytotoxic; 400,000 compounds, 1.4% hits; KB-3-1 viability, CellTiter-Glo ATP luminescence, 72 h; note: nearly all actives have a fitted effect of over 60% in size
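Here the drug-naive KB-3-1 line serves as comparator for MDR sub-line selectivity; cells received compound titrations, 72 h at 37 °C, then CellTiter-Glo readout.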
KB-V1 MDR tox: qHTS assay for MDR1-selective chemotherapeutics: Primary screen using the drug-selected MDR subline cells KB-V1; 400,000 compounds, 3.4% hits; AID 1347076, 2019; KB-V1 MDR cells viability, CellTiter-Glo, 72 h; Potency, µM (top dose mostly 46.1 µM), actives largely listed as cytotoxic; note: nearly all actives have a fitted effect of over 60% in size
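Potencies derive from concentration-effect curves fitted to normalized luminescence (CellTiter-Glo) of KB-V1 cells treated for 72 h at 37 degrees C in phenol-red-free DMEM containing 10% FBS.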
HT1080 IDH1KD tx: qHTS for induction of synthetic lethality in tumor cells producing 2HG: qHTS for the HT-1080-IDH1KD cell line; Potency, µM (top dose mostly 46.1 µM), inactives show at the highest dose activity, negative = toxicity, actives largely listed as cytotoxic; 360,000 compounds, 2% hits; HT-1080 IDH1 knockdown viability, ATP luminescence, 48 h;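 note: 0% = DMSO wells and -100% = cell-free medium wells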
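In this qHTS, HT-1080 cells depleted of IDH1 are exposed for 48 h at 37 °C to compound titrations. Toxicity is scored from CellTiter-Glo luminescence, with DMSO as full viability and medium alone as none.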
DT40 TDP1 no CPT: qHTS for Inhibitors of human tyrosyl-DNA phosphodiesterase 1 (TDP1): qHTS in cells in absence of CPT | DT40 Tdp1-/- hTDP1 cells, no CPT, ATP luminescence, 48 h | Potency, µM (top dose mostly 46.2 µM), inactives show at the top dose activity change, negative = growth inhibition, usual class: inhibitors | 420,000 compounds, 15% hits | AID 686978, 2013; note: nearly all actives have a fitted effect of over 55% in size
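Camptothecin absent (DMSO only). Human TDP1-complemented DT40 knockout cells, 400 cells/well, 37 °C for minimum 48 hr; ATP measured via CellTiter-Glo, 30 min dark incubation, luminescence.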
HT1080-NT tox: qHTS for induction of synthetic lethality in tumor cells producing 2HG: qHTS for the HT-1080-NT fibrosarcoma cell line; HT-1080-NT fibrosarcoma viability, CellTiter-Glo ATP luminescence, 48 h; Potency, µM (titrated, usually from 46.1 µM), inactives show top-dose activity, negative = less viability, most hits filed as cytotoxic; 360,000 compounds, 1.6% hits;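 note: NT is the 2HG producing partner of a matched IDH1 knockdown line; 0% = DMSO-treated cells and -100% = media-only wells without cells; nearly all actives have a fitted effect of over 55% in size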
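Viability of the 2HG-overproducing fibrosarcoma line after 48 hours of compound exposure at 37 degrees C was determined by luminescence with CellTiter-Glo, and concentration-effect curves were then fitted and categorized.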
Numbers without * were called inactive; [ ] = dose if it differs, or a comment. Calls come from the whole dose curve; as a rule, active = well fitted curve in the direction sought with a large enough effect; inconclusive = small, poorly fitted or top-dose-only effect, or another doubt; inactive = no such curve, though single readings can be large; an effect the other way counts as inactive or inconclusive. Unless noted, % is set by controls: 0 for no effect and ±100 for the full control effect; potency is the fitted concentration of half-maximal effect.

For Cc1ncc2c(c1CNC(=O)c1ccc3c(c1)OCO3)CCN(C(=O)/C=C/c1ccccc1Cl)C2 the results were DT40 TDP1 CPT -2%[9.04 µM] and DT40 TDP1 no CPT -8%.
O=C1C(=Cc2cn(-c3ccccc3)nc2-c2ccc(OCc3ccccc3)cc2)SC(=S)N1CCS(=O)(=O)O was read as DT40 TDP1 CPT 29µM*, KB-3-1 tox inactive, KB-V1 MDR tox inactive, HT1080 IDH1KD tx -25%, DT40 TDP1 no CPT inconclusive and HT1080-NT tox -17%.
Screening CCC[C@@H](CN1CCC[C@H]1CN1C(N)=NC[C@H]1CC(C)C)N1C[C@@H](Cc2ccccc2)N(CCCC2CCCC2)C1=N returned DT40 TDP1 CPT 10µM*, KB-3-1 tox inactive, KB-V1 MDR tox inactive, HT1080 IDH1KD tx -5%, DT40 TDP1 no CPT 12µM* and HT1080-NT tox -6%.
`O=C(Nc1cccc(Cl)c1)c1c(NC(=O)C(F)(F)F)sc2c1CCCC2` gave DT40 TDP1 CPT 6.5µM*, KB-3-1 tox inconclusive, KB-V1 MDR tox 12µM* and DT40 TDP1 no CPT 3.3µM*.
For CC1=C(C(=O)N(C)C)CC(CC(=O)NC2CCCC2)C(=O)N1Cc1ccc(F)cc1 (configuration not stated) the results were DT40 TDP1 CPT 1%, KB-3-1 tox inactive, KB-V1 MDR tox inactive, HT1080 IDH1KD tx 5%, DT40 TDP1 no CPT -24% and HT1080-NT tox 3%.
COc1ccccc1CNC(=O)COC(=O)c1cc(=O)c2ccccc2o1 was read as DT40 TDP1 CPT -14%, KB-3-1 tox inactive, KB-V1 MDR tox inactive, HT1080 IDH1KD tx 0%, DT40 TDP1 no CPT 18% and HT1080-NT tox -7%.
For Cc1ccc(C)c(N2CCN(CCCNC(=O)CCn3c(=O)c4cccn4c4cccnc43)CC2)c1 the results were DT40 TDP1 CPT inconclusive, KB-3-1 tox inconclusive, KB-V1 MDR tox inactive, HT1080 IDH1KD tx -23%, DT40 TDP1 no CPT inconclusive and HT1080-NT tox -14%.
`COCCNC(=O)c1cc(-c2ccccc2OC)on1` gave DT40 TDP1 CPT 10µM*, KB-3-1 tox 9.2µM*, KB-V1 MDR tox inconclusive, HT1080 IDH1KD tx -24%, DT40 TDP1 no CPT 12µM* and HT1080-NT tox inconclusive.
For Cc1cc(C)cc(NC(=O)CN2CCc3ccccc3C2)c1 the results were DT40 TDP1 CPT -31%, KB-3-1 tox inactive, KB-V1 MDR tox inactive, HT1080 IDH1KD tx -9%, DT40 TDP1 no CPT -25% and HT1080-NT tox -1%.
COc1cccc(-n2ccnc2SCC(=O)Nc2ccccc2F)c1 was read as DT40 TDP1 CPT 0%, KB-3-1 tox inactive, KB-V1 MDR tox inconclusive, HT1080 IDH1KD tx 13%, DT40 TDP1 no CPT -29% and HT1080-NT tox 18%.
Screening Cc1cccc(NS(=O)(=O)c2ccc(C(=O)NCC(c3ccccc3)N(C)C)cc2)c1C (configuration not stated) returned DT40 TDP1 CPT 16µM*, KB-3-1 tox inactive, KB-V1 MDR tox inactive, HT1080 IDH1KD tx inconclusive, DT40 TDP1 no CPT inconclusive and HT1080-NT tox inconclusive.
CCc1sc(Nc2cccc(Cl)c2)nc1-c1cc2cccc(OC)c2oc1=O was read as DT40 TDP1 CPT inconclusive, KB-3-1 tox inactive, KB-V1 MDR tox inactive and DT40 TDP1 no CPT 16µM*.
`Cc1ccc(C)c(N(C(=O)c2snc(C(N)=O)c2N)C(C(=O)NCC2CCCO2)c2ccc(C)o2)c1` (configuration not stated) gave DT40 TDP1 CPT 16µM*, KB-3-1 tox inactive, KB-V1 MDR tox inconclusive, HT1080 IDH1KD tx 7%, DT40 TDP1 no CPT 10µM* and HT1080-NT tox 2%.
`Cc1ccc2oc(=O)c3cnn(CC(=O)N4CCN(c5ccccc5F)CC4)c3c2c1` gave DT40 TDP1 CPT inconclusive, KB-3-1 tox inactive, KB-V1 MDR tox inactive and DT40 TDP1 no CPT 21µM*.
`O=C(Nc1cccc(N2CCC(NCc3cnn(-c4ccccc4)n3)CC2)c1)c1cccnc1` gave DT40 TDP1 CPT 14%[9.04 µM] and DT40 TDP1 no CPT inconclusive.
For CCOC(=O)c1cccc(NC(=O)c2cc(S(=O)(=O)N3CCCC3)cn2C)c1 the results were DT40 TDP1 CPT -7% and DT40 TDP1 no CPT inconclusive.
`CN(C)/C=C1\C(=O)ON=C1c1ccccc1` gave DT40 TDP1 CPT 16%, KB-3-1 tox inactive, KB-V1 MDR tox inactive, HT1080 IDH1KD tx 15%, DT40 TDP1 no CPT -9% and HT1080-NT tox -12%.
CCc1ccc2c(c1)C(c1ccc([N+](=O)[O-])cc1)=NNC(c1ccc(F)cc1)=N2 was read as DT40 TDP1 CPT 21µM*, KB-3-1 tox inconclusive, KB-V1 MDR tox inconclusive, HT1080 IDH1KD tx -14%, DT40 TDP1 no CPT inconclusive and HT1080-NT tox -6%.
For CCOC(=O)C1=C(C)NC(=O)NC1c1cn(-c2ccccc2)nc1-c1cccs1 (configuration not stated) the results were DT40 TDP1 CPT inconclusive, KB-3-1 tox inactive, KB-V1 MDR tox 21µM*, HT1080 IDH1KD tx inconclusive, DT40 TDP1 no CPT inconclusive and HT1080-NT tox inconclusive.
O=C(Nc1cccc(F)c1)N1CCC2(CC1)CCN(C(=O)c1cc(C(F)(F)F)cc(C(F)(F)F)c1)CC2 was read as DT40 TDP1 CPT -11% and DT40 TDP1 no CPT inconclusive.
`CN(C(=O)c1ccc(NC(=O)Cc2ccc(NC(=O)C3CCN(C(=O)CCc4ccccc4)CC3)cc2)cc1)C1CC1` gave DT40 TDP1 CPT 26µM*, KB-3-1 tox inactive, KB-V1 MDR tox inactive, HT1080 IDH1KD tx 5%, DT40 TDP1 no CPT 18µM* and HT1080-NT tox -7%.
Screening COc1cccc(N2CCN(C(=O)CN3C(=O)NC(C)(c4ccc5ccccc5c4)C3=O)CC2)c1 (configuration not stated) returned DT40 TDP1 CPT 13µM*, KB-3-1 tox inactive, KB-V1 MDR tox inactive, HT1080 IDH1KD tx -6%, DT40 TDP1 no CPT 16µM* and HT1080-NT tox -12%.
COc1ccc(C(CNC(=O)c2cc(S(=O)(=O)Nc3cccc(C)c3)ccc2C)N2CCOCC2)cc1 (configuration not stated) was read as DT40 TDP1 CPT inconclusive, KB-3-1 tox inactive, KB-V1 MDR tox inactive, HT1080 IDH1KD tx -2%, DT40 TDP1 no CPT inconclusive and HT1080-NT tox -1%.
`CCCCN(CCCC)S(=O)(=O)c1ccc(NC(=O)c2c(-c3ccccc3)noc2C)cc1` gave DT40 TDP1 CPT 21µM*, KB-3-1 tox inactive, KB-V1 MDR tox inconclusive and DT40 TDP1 no CPT 29µM*.
